Results reported in PubChem BioAssay.
Records with an inconclusive call do not appear. Calls of active or inactive are those of the source.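 Rule for the calls, unless noted: active = GFP response above 150% of the DMSO control; inconclusive = fewer than 70 events counted in any yeast strain; inactive = the rest.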

Experiments:
[1] = yeast TOR pathway RPL19A-GFP modulators, primary screen, cell-based, S. cerevisiae, multiplex flow cytometry (AID 1862; in the data active = percent of DMSO control GFP below about 86%;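 note: lower values mimic rapamycin by blocking the RPL19A rise seen in DMSO cells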); conditions: S. cerevisiae RPL19A-GFP strain, flow cytometry fluorescence, 3 h; at 10 µM; stronger effect = lower value
[2] = modulators of MEP2-GFP levels in yeast, primary screen, S. cerevisiae, multiplex flow cytometry (AID 1867;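 active = GFP response, as percent of the DMSO control, above the screen-wide mean plus 3 SD, about 139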;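 note: median GFP channel fluorescence of barcode-gated MEP2-GFP cells measured by flow cytometry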); conditions: S. cerevisiae MEP2-GFP strain, 3 h, at 10 µM, stronger effect = higher value, 100% means same as DMSO wells
[3] = modulators of CIT2-GFP expression in yeast, primary screen, S. cerevisiae, GFP fusion, multiplex flow cytometry (AID 1870;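 active = percent response above a set limit, the screen-wide mean plus 3 SD, cut at about 130% in these data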;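 note: barcoded CIT2-GFP strain pooled with four other GFP strains with rapamycin as positive control; median GFP fluorescence per well over plate mean of DMSO wells so 100% = DMSO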); conditions: 3 h, at 10 µM, stronger effect = higher value
[4] = modulators of LAP4-GFP expression in yeast, primary screen, S. cerevisiae, multiplex flow cytometry (AID 1873;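 active = GFP signal, as percent of the solvent control, above the screen mean plus 3 SD, about 149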); conditions: 3 h, at 10 µM, stronger effect = higher value
[5] = modulators of AGP1-GFP expression in yeast TOR pathway, primary screen, cell-based, multiplex flow cytometry, S. cerevisiae (AID 1887;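 active = GFP signal above the screen-wide mean plus 3 SD, that is over about 124.5% of the solvent control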;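 note: AGP1-GFP fusion strain of S. cerevisiae within a five-strain barcoded multiplex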); conditions: 3 h, at 10 µM, stronger effect = higher value
[6] = RPL19A-GFP modulators, yeast TOR pathway, confirmation, cell-based, S. cerevisiae, flow cytometry, cherry picks, mother/daughter gates (AID 2270;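 active = GFP response below 50% of the DMSO control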); conditions: S. cerevisiae RPL19A-GFP strain, 3 h, at 10 µM, stronger effect = lower value, 100 = same GFP as DMSO wells
[7] = LAP4-GFP expression modulators in yeast, confirmation, cell-based, cherry picks, flow cytometry, mother/daughter gates (AID 2271);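 note: ratio of sample to DMSO plate mean so 100% equals DMSO level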; conditions: S. cerevisiae LAP4-GFP strain, 3 h, at 10 µM, stronger effect = higher value, 100 means same as DMSO control
[8] = modulators of MEP2-GFP levels in yeast, confirmation, S. cerevisiae, flow cytometry GFP, cherry picks (AID 2272;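 active = GFP response above 150% of the DMSO control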;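 note: ratio of well signal to plate DMSO mean so 100% equals DMSO level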); conditions: S. cerevisiae MEP2-GFP strain, 3 h, at 10 µM, stronger effect = higher value
[9] = modulators of CIT2-GFP expression in yeast, confirmation, S. cerevisiae, GFP fusion, cherry picks, mother/daughter gates (AID 2274;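 active = GFP response above 150% of the DMSO level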); conditions: S. cerevisiae CIT2-GFP strain, flow cytometry, 3 h, at 10 µM, stronger effect = higher value
[10] = inhibitors of CD8+ T cell-vesicle binding, pilot screen, LFA-1/ICAM-1 modulator project, MLPCN validation set, flow cytometry (AID 2523;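 active = response below a set limit, under 55% cells CD8-positive and vesicle-bound, and CD8 cells' 90th-percentile brightness under 279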;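 for vesicle binding response: mean PE anti-B7-1 fluorescence of CD8+ cells relative to row control; 100% = QL9-loaded vesicles with DMSO vehicle in the same plate row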); conditions: 2C mouse CD8+ T cells, at 7 µM, stronger effect = lower value; double positive events: measured here: CD8+/vesicle+ event percentage
[11] = molecular target: Integrin beta-1 (Homo sapiens) + Integrin alpha-4 (Homo sapiens) (UniProt P13612+P05556); test: inhibition of HUTS-21 binding to VLA-4, pilot screen, VLA-4 allosteric modulator project, U937 cells, HUTS-21 mAb, flow cytometry, validation set (AID 2674;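 active = inhibition above 50%, about 3 SD of the validation set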;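 note: antibody binding induced by the VLA-4 ligand LDV present at three times its Kd; 0% = LDV ligand with antibody and no compound and 100% = antibody without LDV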); conditions: HUTS-21 LIBS mAb binding, at 6.7 µM, stronger effect = higher value, binding induced by LDV ligand
Integrin beta-1 (Homo sapiens) + Integrin alpha-4 (Homo sapiens), sequence (P05556 whole entry, looked up): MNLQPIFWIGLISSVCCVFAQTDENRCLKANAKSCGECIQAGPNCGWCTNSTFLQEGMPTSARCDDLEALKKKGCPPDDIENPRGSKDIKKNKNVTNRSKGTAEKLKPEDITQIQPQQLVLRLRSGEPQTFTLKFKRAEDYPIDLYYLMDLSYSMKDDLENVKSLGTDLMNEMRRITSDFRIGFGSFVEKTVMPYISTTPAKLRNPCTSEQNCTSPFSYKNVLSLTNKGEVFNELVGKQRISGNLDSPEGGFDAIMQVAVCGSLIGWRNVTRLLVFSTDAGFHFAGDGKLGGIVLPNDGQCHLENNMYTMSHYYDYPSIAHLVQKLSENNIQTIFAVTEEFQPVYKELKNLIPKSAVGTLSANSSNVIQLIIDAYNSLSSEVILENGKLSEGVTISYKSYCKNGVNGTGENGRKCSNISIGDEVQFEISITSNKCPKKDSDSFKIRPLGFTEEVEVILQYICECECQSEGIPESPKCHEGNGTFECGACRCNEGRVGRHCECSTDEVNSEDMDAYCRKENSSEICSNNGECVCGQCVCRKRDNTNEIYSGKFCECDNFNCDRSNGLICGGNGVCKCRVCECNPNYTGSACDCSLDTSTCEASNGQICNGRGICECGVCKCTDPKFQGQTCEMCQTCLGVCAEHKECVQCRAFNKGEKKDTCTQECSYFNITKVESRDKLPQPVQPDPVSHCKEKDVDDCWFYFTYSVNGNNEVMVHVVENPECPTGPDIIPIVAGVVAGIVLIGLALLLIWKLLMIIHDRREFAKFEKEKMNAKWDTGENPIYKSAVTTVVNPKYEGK
Integrin beta-1 (Homo sapiens) + Integrin alpha-4 (Homo sapiens), sequence (P13612 whole entry, looked up): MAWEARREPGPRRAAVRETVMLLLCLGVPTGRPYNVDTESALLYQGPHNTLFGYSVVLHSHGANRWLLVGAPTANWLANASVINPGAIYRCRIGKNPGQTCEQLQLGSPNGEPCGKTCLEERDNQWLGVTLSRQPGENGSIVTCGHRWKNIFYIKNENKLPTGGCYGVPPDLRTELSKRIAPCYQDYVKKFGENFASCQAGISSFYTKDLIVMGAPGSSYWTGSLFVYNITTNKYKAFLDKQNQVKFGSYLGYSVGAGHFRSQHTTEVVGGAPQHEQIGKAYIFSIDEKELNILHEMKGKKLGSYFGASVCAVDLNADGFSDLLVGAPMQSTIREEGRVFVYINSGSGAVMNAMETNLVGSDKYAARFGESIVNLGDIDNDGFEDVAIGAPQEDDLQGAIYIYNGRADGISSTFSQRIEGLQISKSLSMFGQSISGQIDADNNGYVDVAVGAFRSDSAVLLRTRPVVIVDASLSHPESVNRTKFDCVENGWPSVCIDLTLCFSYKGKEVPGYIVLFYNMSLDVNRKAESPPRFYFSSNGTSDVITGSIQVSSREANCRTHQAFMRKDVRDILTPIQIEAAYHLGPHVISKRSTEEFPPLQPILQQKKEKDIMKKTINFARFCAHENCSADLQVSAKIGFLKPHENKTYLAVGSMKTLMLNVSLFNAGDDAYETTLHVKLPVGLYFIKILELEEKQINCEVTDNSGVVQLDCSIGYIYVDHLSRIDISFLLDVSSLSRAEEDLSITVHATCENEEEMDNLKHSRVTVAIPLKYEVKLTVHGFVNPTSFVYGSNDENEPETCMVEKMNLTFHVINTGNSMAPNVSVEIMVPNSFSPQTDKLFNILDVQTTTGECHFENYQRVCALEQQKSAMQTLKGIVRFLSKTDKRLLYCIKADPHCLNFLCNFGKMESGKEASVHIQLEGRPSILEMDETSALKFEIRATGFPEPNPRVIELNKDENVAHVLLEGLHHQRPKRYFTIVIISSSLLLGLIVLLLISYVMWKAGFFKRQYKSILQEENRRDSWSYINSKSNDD

[12] = superoxide lowering in aged yeast cells, pilot screen, validation compound set (AID 2706;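 active = superoxide response below 65% of plate, a cut near 3 SD across the whole screen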;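 note: yeast exposed to compound for one week at 30 degrees C before staining; 100% = mean of all compound wells on the same plate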); conditions: S. cerevisiae aging, superoxide DHE fluorescence; at 10 µM; stronger effect = lower value
[13] = molecular target: Beta-adrenergic receptor kinase 1 (Homo sapiens) (UniProt P25098); test: GRK2 binders displacing RNA aptamer, biochemical, validation, human GRK2, bead flow cytometry (AID 488806;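 active = aptamer binding inhibition above 30%, about 3 SD of noise from non-fluorescent compounds; inactive = inhibition at or below 30%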); conditions: bead-bound GRK2, FAM-aptamer displacement, at 10 µM, stronger effect = higher value
Beta-adrenergic receptor kinase 1 (Homo sapiens), sequence (P25098 whole entry, looked up): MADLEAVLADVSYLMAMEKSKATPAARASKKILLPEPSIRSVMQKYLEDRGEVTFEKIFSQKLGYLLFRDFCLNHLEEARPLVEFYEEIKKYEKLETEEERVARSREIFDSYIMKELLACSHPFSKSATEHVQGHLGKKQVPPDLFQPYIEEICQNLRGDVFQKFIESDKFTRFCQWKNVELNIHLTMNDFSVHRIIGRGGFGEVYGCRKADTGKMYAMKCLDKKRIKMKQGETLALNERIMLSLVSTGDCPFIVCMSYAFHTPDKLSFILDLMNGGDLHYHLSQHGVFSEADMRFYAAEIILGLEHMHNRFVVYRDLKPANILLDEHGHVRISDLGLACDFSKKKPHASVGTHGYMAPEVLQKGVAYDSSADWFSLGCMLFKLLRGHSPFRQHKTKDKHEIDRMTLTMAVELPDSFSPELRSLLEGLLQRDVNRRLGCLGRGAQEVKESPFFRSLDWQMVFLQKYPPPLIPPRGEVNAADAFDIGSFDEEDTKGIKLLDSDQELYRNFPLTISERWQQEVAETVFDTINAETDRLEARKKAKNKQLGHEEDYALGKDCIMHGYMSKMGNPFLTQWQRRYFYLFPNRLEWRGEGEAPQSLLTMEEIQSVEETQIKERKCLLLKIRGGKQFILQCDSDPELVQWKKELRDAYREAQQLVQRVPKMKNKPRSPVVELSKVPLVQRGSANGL

[14] = molecular target: Beta-2 adrenergic receptor (Homo sapiens) (UniProt P07550); test: beta2AR agonists driving receptor internalization, pilot screen, cell-based, FAP fluorogen, flow cytometry, validation set (AID 504459;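 active = percent response above 42, roughly 3 SD of non-fluorescent test compounds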;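 note: agonist-driven loss of surface beta2AR via internalization measured by FAP dye flow cytometry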); conditions: Am2.2-beta2AR cells, FAP surface receptor flow cytometry; at 10 µM; stronger effect = higher value
Beta-2 adrenergic receptor (Homo sapiens), sequence (P07550 whole entry, looked up): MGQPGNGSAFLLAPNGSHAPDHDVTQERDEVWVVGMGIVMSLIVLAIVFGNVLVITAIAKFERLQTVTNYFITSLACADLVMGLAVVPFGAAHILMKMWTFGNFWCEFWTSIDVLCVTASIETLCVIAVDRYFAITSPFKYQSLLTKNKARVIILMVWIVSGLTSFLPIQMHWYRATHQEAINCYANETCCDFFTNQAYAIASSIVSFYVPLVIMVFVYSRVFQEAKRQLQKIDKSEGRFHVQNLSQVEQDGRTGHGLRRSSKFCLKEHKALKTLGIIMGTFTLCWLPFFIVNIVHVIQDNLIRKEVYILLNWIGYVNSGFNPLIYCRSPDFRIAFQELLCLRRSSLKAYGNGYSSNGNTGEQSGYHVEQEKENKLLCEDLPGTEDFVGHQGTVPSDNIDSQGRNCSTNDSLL

[15] = molecular target: AP-2 complex subunit beta (Homo sapiens) (UniProt P63010); test: inhibitors of arrestin peptide binding to AP2, pilot screen, biochemical, validation set, GST-AP2 beads, flow cytometry (AID 504541;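 active = inhibition above 54%, about 3 SD of non-fluorescent compounds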;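 note: AP2 carries R879A mutation and is captured from E. coli lysate; bead-bound FITC arrestin peptide fluorescence measuring arrestin peptide binding to AP2; 0% = DMSO wells and 100% = excess unlabeled arrestin peptide control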); conditions: FITC arrestin peptide, at 10 µM, stronger effect = higher value, AP2 beta2 appendage fragment, R879A mutant
AP-2 complex subunit beta (Homo sapiens), sequence (P63010 whole entry, looked up, the tested form may be a part, one chain of several): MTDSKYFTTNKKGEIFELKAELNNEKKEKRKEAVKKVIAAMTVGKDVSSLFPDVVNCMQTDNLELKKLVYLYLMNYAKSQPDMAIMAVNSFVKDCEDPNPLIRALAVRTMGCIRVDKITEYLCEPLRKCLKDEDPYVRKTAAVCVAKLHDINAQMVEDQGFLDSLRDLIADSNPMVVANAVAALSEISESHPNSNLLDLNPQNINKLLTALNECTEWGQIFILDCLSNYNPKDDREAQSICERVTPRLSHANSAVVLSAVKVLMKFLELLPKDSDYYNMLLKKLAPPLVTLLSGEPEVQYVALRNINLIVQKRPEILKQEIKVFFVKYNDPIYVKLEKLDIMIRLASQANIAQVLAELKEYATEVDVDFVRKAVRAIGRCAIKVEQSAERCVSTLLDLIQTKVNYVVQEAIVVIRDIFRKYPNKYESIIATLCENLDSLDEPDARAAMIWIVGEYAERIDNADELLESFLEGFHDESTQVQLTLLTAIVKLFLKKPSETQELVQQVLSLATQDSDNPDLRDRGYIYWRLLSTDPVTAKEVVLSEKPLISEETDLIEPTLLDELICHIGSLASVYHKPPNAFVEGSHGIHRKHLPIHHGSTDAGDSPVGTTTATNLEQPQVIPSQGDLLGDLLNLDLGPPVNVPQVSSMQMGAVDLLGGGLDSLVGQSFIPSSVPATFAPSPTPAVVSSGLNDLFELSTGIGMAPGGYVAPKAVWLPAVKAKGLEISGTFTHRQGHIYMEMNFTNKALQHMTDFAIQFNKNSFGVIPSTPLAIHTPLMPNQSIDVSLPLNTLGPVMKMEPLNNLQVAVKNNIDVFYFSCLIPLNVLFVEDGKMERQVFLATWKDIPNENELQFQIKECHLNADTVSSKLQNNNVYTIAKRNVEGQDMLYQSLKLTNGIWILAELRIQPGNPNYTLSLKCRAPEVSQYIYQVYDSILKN

[16] = yeast V-ATPase proton transport modulators, S. cerevisiae, pHLuorin, HTS validation (AID 504600; in the data active = response above about 15%;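 note: plate controls were DMSO for no effect and reference compound for full effect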); conditions: S. cerevisiae pHLuorin cytosolic pH, at 10 µM, stronger effect = higher value
[17] = system: anti-desmoglein-3 scFv antibody binding to human DSG3; test: inhibitors of anti-DSG3 scFv binding to DSG3, pilot screen, biochemical, validation compound set, bead-based, flow cytometry (AID 588368;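 active = binding below the plate cutoff, the plate median minus 3 SD, with a reading above zero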;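 note: signal is the median channel fluorescence of bead-bound GFP antibody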); conditions: Protein G beads, DSG3-Fc, scFv-GFP binding, at 10 µM, stronger effect = lower value
[18] = inhibitors of fungal efflux pumps CDR1, CDR2, MDR1, pilot screen, validation compound set, multiplex, phenotypic (AID 588506;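 active = efflux inhibition above 0.42, the validation set average plus 4 SD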;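 note: Nile Red retained in cells so higher fluorescence means more efflux inhibition; 0 = negative control wells and 1 = enniatin B 25 µM full block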); conditions: S. cerevisiae pump-expressing triplex, Nile Red efflux flow cytometry; at 10 µM; stronger effect = higher value; the pumps come from Candida albicans
[19] = molecular target: ATP-binding cassette sub-family B member 6 (Homo sapiens) (UniProt Q9NP58); test: ABCB6 transporter inhibitors, pilot screen, K562-ABCB6 cells, flow cytometry, validation set (AID 588550;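 active = inhibition above the screen-wide mean plus 3 SD, about 51%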;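 note: 0% = DMSO wells and 100% = benzethonium chloride 70 µM positive control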); conditions: K562-ABCB6 porphyrin accumulation, 1 h, at 10 µM, stronger effect = higher value
ATP-binding cassette sub-family B member 6 (Homo sapiens), sequence (Q9NP58 whole entry, looked up): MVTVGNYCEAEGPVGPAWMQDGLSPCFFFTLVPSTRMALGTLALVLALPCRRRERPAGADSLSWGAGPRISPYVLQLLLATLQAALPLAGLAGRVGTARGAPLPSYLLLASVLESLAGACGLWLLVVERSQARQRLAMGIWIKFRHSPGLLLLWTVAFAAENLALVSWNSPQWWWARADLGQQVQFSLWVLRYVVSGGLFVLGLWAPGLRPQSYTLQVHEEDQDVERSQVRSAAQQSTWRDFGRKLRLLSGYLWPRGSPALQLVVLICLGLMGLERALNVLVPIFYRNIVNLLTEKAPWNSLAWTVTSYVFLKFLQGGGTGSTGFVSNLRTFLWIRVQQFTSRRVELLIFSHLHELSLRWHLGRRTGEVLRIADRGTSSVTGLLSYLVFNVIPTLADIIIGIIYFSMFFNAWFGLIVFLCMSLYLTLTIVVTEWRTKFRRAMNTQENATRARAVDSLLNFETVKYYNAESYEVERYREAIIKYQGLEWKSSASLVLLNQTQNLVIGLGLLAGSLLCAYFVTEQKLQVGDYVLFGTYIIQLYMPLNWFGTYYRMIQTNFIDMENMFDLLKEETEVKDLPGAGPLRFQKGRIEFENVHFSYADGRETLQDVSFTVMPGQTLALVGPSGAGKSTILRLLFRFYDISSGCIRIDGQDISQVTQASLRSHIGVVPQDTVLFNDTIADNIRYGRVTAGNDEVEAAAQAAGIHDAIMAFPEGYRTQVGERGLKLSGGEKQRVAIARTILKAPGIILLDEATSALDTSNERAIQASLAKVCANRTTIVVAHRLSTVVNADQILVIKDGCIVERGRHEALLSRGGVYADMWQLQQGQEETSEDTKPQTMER

[20] = promoters of myeloid differentiation in arrested cells, primary screen, cell-based, GFP/MAC1 double positive, flow cytometry, validation set (AID 588685;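 active = differentiation response of at least 50%, scaled between solvent and reference control, from cells with both markers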;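 note: compound exposure lasts four days before antibody staining and flow analysis; 0% = DMSO wells and 100% = 5 µM fulvestrant positive control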); conditions: ER-HoxA9 marrow cells, stronger effect = higher value, normalized: vehicle 0, fulvestrant 100
[21] = measured here: daughter cell gate
[22] = measured here: mother cell gate
[23] = measured here: daughter cell gate response
[24] = measured here: mother cell gate response

CN1CCN2c3ccccc3Cc3ccccc3C2C1 (stereo unspecified)
inactive: percent of DMSO control GFP [1] 90.2% | percent response of DMSO control [3] 118% | GFP response vs DMSO [4] 94.6% | GFP response, % of DMSO [5] 107% | GFP response vs DMSO [6] 99.3% | GFP response relative to DMSO [7] 95% | GFP response vs DMSO [8] 100% | GFP response, % of DMSO [9] 99.1% | vesicle binding response [10] 183% | inhibition [11] 8.4% | superoxide response (% of plate) [12] 99.6% | aptamer binding inhibition [13] 2% | response [14] 4.6% | inhibition [15] 36.1% | response [16] -3.99% | binding (% of control) [17] 95.6% | efflux inhibition (fraction of control) [18] -0.13 | inhibition [19] 3% | differentiation response [20] -0.82%
98.4%: GFP response vs DMSO [6, 21]
101%: GFP response, % of DMSO [9, 22]
61.8%: double positive events [10]
97.2%: GFP response relative to DMSO [7, 23] | GFP response relative to DMSO [7, 24]
100%: GFP response vs DMSO [6, 22]
94.8%: GFP response, % of DMSO [9, 21]
active: GFP response vs DMSO [2] 146%

CN/C(=C/[N+](=O)[O-])NCCSCc1ccc(CN(C)C)o1
101%: GFP response vs DMSO [6, 21]
105%: GFP response, % of DMSO [9, 21]
97.6%: GFP response relative to DMSO [7, 23]
inactive: percent of DMSO control GFP [1] 91.7% | percent response of DMSO control [3] 108% | GFP response vs DMSO [4] 83.6% | GFP response, % of DMSO [5] 87.7% | GFP response vs DMSO [6] 100% | GFP response relative to DMSO [7] 97.9% | GFP response vs DMSO [8] 107% | GFP response, % of DMSO [9] 101% | vesicle binding response [10] 123% | inhibition [11] -0.33% | superoxide response (% of plate) [12] 89.5% | aptamer binding inhibition [13] -20% | response [14] 2.38% | inhibition [15] -0.41% | response [16] -2.01% | binding (% of control) [17] 104% | efflux inhibition (fraction of control) [18] -0.42 | inhibition [19] 14% | differentiation response [20] -3.28%
99.7%: GFP response, % of DMSO [9, 22]
96.1%: GFP response relative to DMSO [7, 24]
64.5%: double positive events [10]
active: GFP response vs DMSO [2] 150%
99.2%: GFP response vs DMSO [6, 22]

CC(=O)c1ccc(CCCCCCCCCC(=O)O)s1
113%: GFP response relative to DMSO [7, 24]
93.2%: GFP response, % of DMSO [9, 21]
111%: GFP response relative to DMSO [7, 23]
96.7%: GFP response vs DMSO [6, 21]
active: GFP response vs DMSO [4] 174% | differentiation response [20] 66.4%
inactive: percent of DMSO control GFP [1] 98.6% | GFP response vs DMSO [2] 97.4% | percent response of DMSO control [3] 66.4% | GFP response, % of DMSO [5] 86.2% | GFP response vs DMSO [6] 99% | GFP response relative to DMSO [7] 108% | GFP response vs DMSO [8] 100% | GFP response, % of DMSO [9] 99.1% | vesicle binding response [10] 207% | inhibition [11] 13.2% | superoxide response (% of plate) [12] 117% | aptamer binding inhibition [13] -5% | response [14] 23.9% | inhibition [15] 26.2% | response [16] -3% | binding (% of control) [17] 99.3% | efflux inhibition (fraction of control) [18] 0.01 | inhibition [19] -2%
101%: GFP response, % of DMSO [9, 22]
60%: double positive events [10]
98.5%: GFP response vs DMSO [6, 22]
